Measurements published in PubChem BioAssay AID652106 (National Center for Advancing Translational Sciences (NCATS), 2013).
In all, about 370,000 compounds went through this assay and about 500 (0.14%) were called active. Roughly 2% stayed inconclusive and do not appear here. Calls follow the shape of the dose curve; as a rule, active = well fitted activation curve with a large enough effect; inconclusive = small, poorly fitted or top-dose-only effect; inactive = no such curve, though single readings can be large or run the other way. The list comes from a sample in which actives are over-represented; it also holds similar structures and randomly drawn compounds.

Test: qHTS of alpha-syn Inhibitors; also: nearly all actives have a fitted effect of over 65% in size; as to growth rescue (activation): % of control where 0% means no effect
Conditions: Yeast expressing alpha-synuclein, BacTiter-Glo, 24 h; Potency: growth rescue; series mostly up to 46.1 µM; growth rescue (activation): at the top concentration
Outline: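 Rescue of yeast growth: cells expressing toxic alpha-synuclein, induced in galactose at OD600 0.02, incubated with compound 24 h at 30 C. ATP luminescence quantified growth; inhibitors of toxicity appear as activators.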
Potency is read from the fitted curve at half-maximal effect.

Compound | growth rescue (activation) | Potency
COc1ccc(OC)c(NC(=O)COC(=O)Cc2ccsc2)c1 | 8.95% (inactive) | –
Cc1ccc(-c2nnc3ccc(SCC(N)=O)nn23)cc1 | -0.723% (inactive) | –
Cc1cccc(-n2ccnc2SCC(=O)Nc2cc(C(F)(F)F)ccc2Cl)c1 | 0.0737% (inactive) | –
COC(=O)C1=C(C(=O)OC)[C@@H]2N(Cc3ccccc3)c3ccccc3[C@@]23C[C@@H](C(=O)OC)N(S(=O)(=O)c2ccc(C(F)(F)F)cc2)C3=N1 | 1.17% (inactive) | –
CNCCCOc1cc2nc(N3CCCN(C)CC3)nc(NC3CCN(C)CC3)c2cc1OC | 9.23% (inactive) | –
C/C=C/NNC(=O)Cc1ccc(OC)cc1 | 0.567% (inactive) | –
COc1ccc(CCn2c3c(c(=O)[nH]c2=S)CN(C(C)C)CN3)cc1OC | -0.0407% (inactive) | –
COc1c(C)c2c(c(O)c1C/C=C(\C)CCC(=O)O)C(=O)OC2 | – | 7.08 µM (active)
CN(C)Cc1cn(-c2ccccc2)nc1-c1ccccc1 | 2% (inactive) | –
COc1ccc(N2C(=O)CS(=O)(=O)C23C(=O)N(Cc2ccc(C)cc2)c2ccccc23)cc1Cl (stereo unspecified) | 4.45% (inactive) | –
CCOC(=O)c1ccc(NC2=CC(c3ccc(OCC)cc3)N(c3ccc(C(=O)OCC)cc3)C2=O)cc1 (stereo unspecified) | 5.01% (inactive) | –
O=[N+]([O-])c1cc2ccccc2nc1-c1ccccc1 | 6.61% (inactive) | –
CN(Cc1ccccc1)c1ccc(/C=C/c2ccnc3ccccc23)cc1 | -32.3% (inactive) | –
CCN1CCN(c2nc(Nc3cc(OC)ccc3OC)nc(Nc3cc(OC)ccc3OC)n2)CC1 | 2.29% (inactive) | –
CC(=O)/C(C)=N/O | -8.5% (inactive) | –
CCOc1ccccc1CNC(=O)Nc1cn(CC(C)C)c(=O)c2ccccc12 | 7.95% (inactive) | –
CC(C)(C)C1CCC(NC(=O)c2cnn3c2NC(=C2CC2)C=C3C(F)F)CC1 (stereo unspecified) | -57.4% (inactive) | –
O=C(Oc1ccc([N+](=O)[O-])cc1)c1ccc2ccccc2n1 | -0.0122% (inactive) | –
CN(C)c1ccnc2sc(C(=O)c3ccccc3)c(N)c12 | – | 25.1 µM (active)
CC1=C(C(=O)Nc2ccccc2Cl)C(c2cccs2)n2ncnc2N1 (stereo unspecified) | -2.14% (inactive) | –
C=C1C=C(C(F)F)n2ncc(C(=O)NCCc3ccccc3OC)c2N1 | 1.42% (inactive) | –
